# Test results from ChEMBL document CHEMBL1961873, “Compounds: GSK PKIS; Assays: Nanosyn kinase panel” (2012).
# Several values for one entry are separate records, joined by “and”; a condition that tells them apart may be missing. Equal entries are not always repeated.
# Molecular target: Serine/threonine-protein kinase PAK 6 (Homo sapiens) (UniProt Q9NQU5)
# Conditions: at 0.1 µM
# 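Note: mean PAK6 inhibition reported from the GSK PKIS screen.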
# Chain of Serine/threonine-protein kinase PAK 6 (Homo sapiens) (Q9NQU5 whole entry, looked up): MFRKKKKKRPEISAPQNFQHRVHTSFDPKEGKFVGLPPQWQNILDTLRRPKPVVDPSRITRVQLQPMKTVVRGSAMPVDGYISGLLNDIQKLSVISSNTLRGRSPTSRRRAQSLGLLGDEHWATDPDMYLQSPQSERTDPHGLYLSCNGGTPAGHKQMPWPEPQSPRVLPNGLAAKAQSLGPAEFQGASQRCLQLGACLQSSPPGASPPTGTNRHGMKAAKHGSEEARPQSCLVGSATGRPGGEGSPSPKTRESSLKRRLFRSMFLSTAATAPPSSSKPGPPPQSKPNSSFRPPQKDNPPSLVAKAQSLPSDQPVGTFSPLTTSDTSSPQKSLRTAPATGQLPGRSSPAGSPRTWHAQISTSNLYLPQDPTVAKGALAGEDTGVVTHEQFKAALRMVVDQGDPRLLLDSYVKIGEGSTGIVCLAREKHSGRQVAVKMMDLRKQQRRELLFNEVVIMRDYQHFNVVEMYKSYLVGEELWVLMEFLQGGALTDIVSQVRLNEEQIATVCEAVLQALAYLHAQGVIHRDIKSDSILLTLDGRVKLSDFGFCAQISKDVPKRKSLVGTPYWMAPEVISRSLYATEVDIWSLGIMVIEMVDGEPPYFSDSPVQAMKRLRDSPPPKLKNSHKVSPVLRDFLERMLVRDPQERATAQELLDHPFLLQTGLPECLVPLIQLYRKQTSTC
row,Compound,inhibition
1,NS(=O)(=O)c1ccc(N/N=C2\C(=O)Nc3ccc(C(=O)NCc4ccncc4)cc32)cc1,-4.52%
2,CCCNc1cccc(-n2ncc3c(N/N=C/c4ccncc4)ncnc32)c1,16.9%
3,c1cnn2ncc(-c3ccnc(NCCCN4CCOCC4)n3)c2c1,-0.41%
4,O=C(Nc1n[nH]c2nnc(-c3cccnc3)cc12)C1CC1,-7.92%
5,COC(=O)Nc1nc2cc(Oc3ccc(NC(=O)Nc4ccccc4)cc3)ccc2[nH]1,-4.28%
6,Fc1ccc(Nc2nccc(-c3c(-c4ccc(C(F)(F)F)cc4)nn4ncccc34)n2)cc1F,0.92%
7,CCS(=O)(=O)c1ccc(OC)c(Nc2ncc(-c3cccc(F)c3)o2)c1,-7.56%
8,CN1CCC(C(=O)Nc2n[nH]c3nc(-c4ccc(O)cc4)c(Br)cc23)CC1,-2.46% and -9.85%
9,CC1=C(C(=O)Nc2ccc3[nH]nc(C)c3c2)C(c2ccc(C(F)(F)F)cc2)CC(=O)N1 (stereo unspecified),-0.15%
10,COc1cccc(-n2ncc3c(N/N=C/c4ccc(C(=O)NCCN(C)C)cc4)ncnc32)c1,1.68%
11,N#Cc1ccc2c(-c3ccnc(NC4CC4)n3)c(-c3ccc(F)cc3)nn2c1,-5.39%
12,COc1ccc(Nc2ncc(-c3ccccc3)o2)cc1OC,8.32%
13,Nc1nccc(-c2c(-c3ccc(F)cc3)ncn2C2CCNCC2)n1,-8.03% and 2.08%
14,Cc1cc(O)cc(C)c1/C=C/c1cncc(C(N)=O)c1,9.09%
15,N#Cc1cccc(Nc2ncc(-c3ccccc3)o2)c1,3.79%
16,CC1=C(C(=O)Nc2ccc3[nH]ncc3c2)C(c2ccc(F)cc2)N=C(c2ccc(C(F)(F)F)nc2)N1 (stereo unspecified),8.32%

row,Compound,inhibition
1,COc1cc2c(cc1Nc1nc(Nc3cccc(F)c3C(N)=O)c3cc[nH]c3n1)N(C(=O)CN1CCN(C(C)C)CC1)CC2,-9.4%
2,COc1cc(N2CCN(C(C)C)CC2)ccc1Nc1nc(Nc2cccc(F)c2C(=O)O)c2cc[nH]c2n1,0.22%
3,Cn1c(-c2nonc2N)nc2cnccc21,3.95%
4,Fc1cccc(COc2ccc(Nc3ncncc3C#Cc3ccccc3)cc2Cl)c1,1.93%
5,CN(c1ccc(NC(=O)NCCN2CCOCC2)cc1)c1ccnc(Nc2ccc(CS(C)(=O)=O)cc2)n1,3.99%
6,COc1cc(Nc2ncc(-c3ccccc3)o2)cc(OC)c1,0.07%
7,COC(=O)Nc1nc2ccc(Oc3ccc(NC(=O)Nc4cc(C(F)(F)F)ccc4F)cc3)cc2s1,2.82%
8,c1ccc(-c2n[nH]cc2-c2ccnc(-c3ccc(OCCn4ccnc4)cc3)c2)nc1,-3.76%
9,OCCCNc1nccc(-c2c(-c3ccc(F)cc3)nn3cc(C(F)(F)F)ccc23)n1,8.72%
10,O=C(O[C@H]1CN[C@H](C#Cc2cc3ncnc(Nc4ccc5c(ccn5Cc5cc(F)ccc5F)c4)c3s2)C1)N1CCOCC1,-1.93%
11,NC(=O)c1ccc2c(-c3ccnc(NCCCO)n3)c(-c3ccc(F)cc3)nn2c1,5.26%
12,FC(F)(F)CNc1nccc(-c2cnn3ncccc23)n1,-2.63%
13,CS(=O)(=O)Nc1ccc(-c2cc(-c3ccccc3)cc(C(N)=O)c2N)cc1,-9.24%
14,CS(=O)(=O)CCNCc1ccc(-c2ccc3ncnc(Nc4ccc(OCc5cccc(C(F)(F)F)c5)cc4)c3c2)o1,-8.96%
15,COc1cccc(Nc2nccc(-c3cnn4ncccc34)n2)c1,1.43%
